The source of these data is PubChem BioAssay.

Test [1] can be described thus: inhibitors of TNFa-induced NFkB p65 translocation, primary screen, imaging, HUVEC, MLSMR starter and 10KST1 sets (AID 438).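 Further: compound added about 3h40 before a 20 min TNFalpha stimulation.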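 On inhibition: signal is the nuclear over cytoplasmic p65 intensity ratio per well.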 The note with it: HUVEC TNFa-induced p65 nuclear translocation; cell count: measured here: nuclei count (cytotoxicity indicator), at 2.08 µM; inhibition: at 2 µM, stronger effect = higher value, 0% TNFa-plus-vehicle, 100% no-TNFa wells.
Test [2] in a line: inhibitors of mutant huntingtin aggregation, primary screen, imaging, exon1htt(103Q)mCFP cells, high-content imaging (AID 483;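 active means visual image review flags a hit and inhibition of aggregation exceeds 20%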;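 further: compound exposure lasted 3 days before fixation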;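 on nuclei count: percent of the per-plate median nuclei count of sample wells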). To be noted: exon1htt(103Q)mCFP cell line, aggregate imaging, at 2 µM; inhibition of aggregation: stronger effect = higher value; nuclei count: measured here: cell count, toxicity.
Test [3] in a line: inhibitors of E-selectin induction by TNFa, primary screen, imaging, HUVEC, immunofluorescence, MLSMR starter and 10KST1 sets (AID 487;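 active means visually confirmed hit in the image check and inhibition above 20%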;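 on inhibition: signal is fraction of cell area covered by stained E-selectin grains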;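 on nuclei count: 100% = median nuclei count of all wells on the same plate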). The note with it: HUVEC TNFalpha-induced E-selectin immunofluorescence imaging, at 2 µM; inhibition: stronger effect = higher value; nuclei count: measured here: cell number, toxicity.
Test [4] concerns the target Voltage-gated potassium channel subunit beta-2 (Rattus norvegicus) (UniProt P62483). Description: KvBeta enzyme negative modulators, primary screen, biochemical, NADPH fluorescence (AID 622;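 active means fluorescence slope higher than the sample average by over 3 SD, cut at about -0.22 in these data, passing the limit was not always enough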;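 further: slope of raw intensity against log time taken from 70 to 1610 s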). The note with it: recombinant KvBeta, 4-cyanobenzaldehyde reduction, at 10 µM, stronger effect = higher value.
Test [5] has the same target. The test is described as follows: KvBeta positive modulators, primary screen, biochemical, NADPH fluorescence (AID 623;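 active means NADPH fluorescence slope more negative than the mean of all samples by about 3 SD, 99.7% confidence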;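 further: fluorescence intensity change per second fitted from 20 to 320 s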). The note with it: Recombinant KvBeta, NADPH fluorescence decrease slope, 10 min; at 10 µM; stronger effect = lower value.
The target in test [6] is Alpha-2C adrenergic receptor (Homo sapiens) (UniProt P18825). The test is described as follows: modulators of alpha2C/GIRK thallium flux, primary screen, cell-based, HEK293 alpha2C/GIRK1/2 (AID 624;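 active means fluorescence slope after compound addition differing from the mean of all screened samples at 99.7% confidence, in either direction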;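 further: slope of fluorescence ratio to pre-addition baseline per second over 15 to 24 s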). To be noted: thallium flux BTC fluorescence, at 10 µM, actives lie on both sides.
The nature of test [7]: inhibitors of Sendai virus-induced IRF3 signaling, primary screen, TLR/RLR signaling modifier project, cell-based, Sendai virus stimulus, luciferase, 10K MLSCN set (AID 602276;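 active means inhibition at or above 50% at 10 µM; inactive means inhibition below 50%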;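 further: firefly luciferase from ISG56 promoter only with Renilla not read in this screen; 0% = Sendai virus plus DMSO and 100% = medium plus DMSO without virus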). The note with it: HEK293 RL24 IRF3 luciferase reporter, at 10 µM, stronger effect = higher value. A general note: In a reporter assay the amount or activity of a reporter protein is the signal.
Test [8] in a line: inhibitors of poly I:C-induced TLR3 signaling, primary screen, cell-based, poly I:C stimulus, luciferase, 10K MLSCN set (AID 602277;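 active means inhibition of the reporter signal at or above 50%; inactive means inhibition below 50%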). To be noted: HEK293-TLR3 RL24 IRF3 luciferase reporter, at 10 µM, stronger effect = higher value.

Activity calls are given as the source filed them.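 How the source made its calls, unless noted: active means inhibition above 20% together with a positive visual image hit; inconclusive means visual image hit but inhibition not above 20%; inactive means no visual image hit.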

Sequence of Alpha-2C adrenergic receptor (Homo sapiens) (P18825 whole entry, looked up): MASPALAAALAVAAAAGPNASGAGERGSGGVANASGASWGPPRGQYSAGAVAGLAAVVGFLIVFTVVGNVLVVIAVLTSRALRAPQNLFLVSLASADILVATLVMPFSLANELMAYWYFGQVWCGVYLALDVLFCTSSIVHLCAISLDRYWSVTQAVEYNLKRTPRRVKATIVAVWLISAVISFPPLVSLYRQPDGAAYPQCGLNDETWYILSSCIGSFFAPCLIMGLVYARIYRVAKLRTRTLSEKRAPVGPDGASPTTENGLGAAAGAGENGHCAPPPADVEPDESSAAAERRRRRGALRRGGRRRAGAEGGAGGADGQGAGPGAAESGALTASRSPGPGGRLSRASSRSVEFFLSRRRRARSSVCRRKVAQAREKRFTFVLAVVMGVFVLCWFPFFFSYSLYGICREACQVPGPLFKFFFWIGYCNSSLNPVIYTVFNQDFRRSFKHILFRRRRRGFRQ
Sequence of Voltage-gated potassium channel subunit beta-2 (Rattus norvegicus) (P62483 whole entry, looked up): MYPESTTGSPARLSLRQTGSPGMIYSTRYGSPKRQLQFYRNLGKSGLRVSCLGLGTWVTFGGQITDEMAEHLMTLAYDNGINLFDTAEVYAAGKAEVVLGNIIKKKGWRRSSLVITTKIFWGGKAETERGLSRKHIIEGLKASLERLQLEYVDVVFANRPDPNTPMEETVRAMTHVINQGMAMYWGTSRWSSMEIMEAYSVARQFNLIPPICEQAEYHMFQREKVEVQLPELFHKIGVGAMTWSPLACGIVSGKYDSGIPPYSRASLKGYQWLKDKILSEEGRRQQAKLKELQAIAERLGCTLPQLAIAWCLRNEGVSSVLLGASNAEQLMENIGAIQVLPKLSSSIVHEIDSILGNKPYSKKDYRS

One may read the inhibition as the change of the read-out against control, counted positive when it falls. With `Cc1cnc(C(=O)OCC(=O)Nc2ccc(Cl)cc2Cl)cn1`, the cell count in test [1] turned out to be 738. Besides, the inhibition in test [1] is 8.7% (inactive); in test [3], -37% (inactive); in test [7], 10.9% (inactive); in test [8], 14.7% (inactive). For the same compound, the inhibition of aggregation in test [2] was -16.9% (inactive). For the same compound, the nuclei count in test [2] amounted to 119%; in test [3], 94.9%. In test [4], the fluorescence slope was -0.51 (inactive). In addition, in test [5], the NADPH fluorescence slope was -5.1e-05 (inactive). Moreover, the slope in test [6] is 0.00552 (inactive).

Take `Clc1ss/c(=N\c2ccccn2)c1Cl`: in test [1], the cell count is 623. Moreover, the inhibition was -6.5% (inactive) in test [1], -39.9% (inactive) in test [3], -8.89% (inactive) in test [7] and -24% (inactive) in test [8]. In test [2], the inhibition of aggregation is -1.1% (inactive). Further, the values for the nuclei count in test [2] and in test [3] were 112% and 124%, respectively. The fluorescence slope in test [4] was -0.483 (inactive). Moreover, the NADPH fluorescence slope in test [5] is -0.000216 (inactive). The slope in test [6] was 0.0043 (inactive).

Take `CCOC(=O)C1CCCN(CCC(C)c2ccccc2)C1` (centres undefined): the cell count in test [1] was determined as 469. Besides, the inhibition was -2.7% (inactive) in test [1], 25% (inactive) in test [3], 14.2% (inactive) in test [7] and 29.6% (inactive) in test [8]. In test [2], the inhibition of aggregation was 2.6% (inactive). Also, the nuclei count came out at 92.9% in test [2] and 76.3% in test [3]. Besides, the fluorescence slope in test [4] was -0.612 (inactive). The NADPH fluorescence slope in test [5] is -4.1e-05 (inactive). Further, in test [6], the slope is 0.00315 (inactive).

For the compound `COc1ccc(C(=O)Cn2nnc(-c3cccs3)n2)cc1`, the cell count in test [1] came out at 368. Further, the inhibition was -7% (inactive) in test [1], -0.6% (inactive) in test [3], -2.35% (inactive) in test [7] and -30.5% (inactive) in test [8]. Moreover, the inhibition of aggregation in test [2] was 27.6% (inactive). The nuclei count was found to be 89.5% in test [2] and 100% in test [3]. In addition, the fluorescence slope in test [4] was -0.407 (inactive). In addition, the NADPH fluorescence slope in test [5] is -4.9e-05 (inactive). The slope in test [6] was 0.00512 (inactive).

For `COc1ccc(CCNc2oc(COc3ccccc3Cl)nc2C#N)cc1OC`, the cell count in test [1] is 643. Moreover, the inhibition in test [1] is 0.3% (inactive); in test [3], -24.6% (inactive); in test [7] it was 1.77% (inactive); in test [8], -11% (inactive). For the same compound, the inhibition of aggregation in test [2] is -3% (inactive). Besides, the nuclei count in test [2] worked out at 99.9%; in test [3] it was 109%. Moreover, the fluorescence slope in test [4] was -0.462 (inactive). In addition, the NADPH fluorescence slope in test [5] was -5.7e-05 (inactive). Moreover, the slope in test [6] was 0.00453 (inactive).

Turning to `[O-][n+]1c2ccc3nonc3c2nn1-c1ccccc1Cl`, the cell count in test [1] was 340. The inhibition is 8.5% (inactive) in test [1], -21.9% (inactive) in test [3], 0.797% (inactive) in test [7] and -2.81% (inactive) in test [8]. Further, the inhibition of aggregation in test [2] was -11.3% (inactive). The figures for the nuclei count in test [2] and in test [3] were 111% and 118%, respectively. In addition, the fluorescence slope in test [4] is -0.507 (inactive). Further, the NADPH fluorescence slope in test [5] was -5.7e-05 (inactive). Moreover, the slope in test [6] was 0.0043 (inactive).

Consider `Nc1c(S(=O)(=O)c2cccs2)c2nc3ccccc3nc2n1CC1CCCO1` (centres undefined), for which the cell count in test [1] is 667. Further, the inhibition in test [1] was -7.3% (inactive); in test [3], -71.1% (inactive); in test [7], 10.7% (inactive); in test [8], 35.1% (inactive). The inhibition of aggregation in test [2] is -6% (inactive). Besides, the nuclei count is 117% in test [2] and 141% in test [3]. In test [4], the fluorescence slope was -0.0861 (active). In test [5], the NADPH fluorescence slope is 2.8e-06 (inactive). Moreover, in test [6], the slope was 0.00409 (inactive).

`Cc1cc(Nc2ccccc2N2CCOCC2)n2ncnc2n1`: the cell count in test [1] was found to be 226. Besides, the inhibition in test [1] was 2% (inactive); in test [3] it was -16.1% (inactive); in test [7] it was 21.9% (inactive); in test [8] it was 44.1% (inactive). For the same compound, the inhibition of aggregation in test [2] was 13.7% (inactive). Further, the nuclei count amounted to 89% in test [2] and 97% in test [3]. Moreover, the fluorescence slope in test [4] is -0.588 (inactive). Moreover, the NADPH fluorescence slope in test [5] is 7.3e-06 (inactive). Also, the slope in test [6] was 0.00567 (inactive).

As to `COc1ccccc1NC(=O)CSc1nnc(Cc2cccn2C)n1-c1ccc(F)cc1`, the cell count in test [1] is 508. Moreover, the inhibition is -7.5% (inactive) in test [1], -51.1% (inactive) in test [3], 11.3% (inactive) in test [7] and 37.8% (inactive) in test [8]. Moreover, the inhibition of aggregation in test [2] was 30.2% (inactive). For the same compound, the nuclei count in test [2] stood at 86.3%; in test [3], 113%. Also, in test [4], the fluorescence slope is -0.529 (inactive). Besides, the NADPH fluorescence slope in test [5] is -2.1e-05 (inactive). In addition, in test [6], the slope was 0.00524 (inactive).

Regarding `CCCCNC(=O)CSc1nc2ccc(N3CCOCC3)cc2c(=O)n1CCc1ccccc1`, in test [1], the cell count came out at 533. Besides, the inhibition in test [1] is -0.8% (inactive); in test [3], -18.8% (inactive); in test [7] it was 2.7% (inactive); in test [8] it was 10.3% (inactive). In addition, the inhibition of aggregation in test [2] was 28.7% (active). Besides, the values for the nuclei count in test [2] and in test [3] were 48.9% and 110%, respectively. In addition, in test [4], the fluorescence slope was -0.565 (inactive). Moreover, in test [5], the NADPH fluorescence slope was -1.2e-05 (inactive). In addition, the slope in test [6] was 0.00671 (inactive).

Regarding `COC(=O)c1[nH]c2ccc(F)cc2c1NS(=O)(=O)c1ccc(OC)cc1OC`, the cell count in test [1] was determined as 682. Further, the inhibition in test [1] was -11% (inactive); in test [3], -80.2% (inactive); in test [7], 16.7% (inactive); in test [8], 45.4% (inactive). The inhibition of aggregation in test [2] was -3.2% (inactive). Further, the values for the nuclei count in test [2] and in test [3] were 106% and 152%, respectively. The fluorescence slope in test [4] is -0.598 (inactive). The NADPH fluorescence slope in test [5] is -5.6e-05 (inactive). Also, in test [6], the slope is 0.00552 (inactive).

`O=C(CCN1C(=O)C2C3C=CC(C3)C2C1=O)Nc1c(F)cc(F)cc1Br` (centres undefined): the cell count in test [1] was determined as 827. In addition, the inhibition was -6.6% (inactive) in test [1], -21.9% (inactive) in test [3], -0.108% (inactive) in test [7] and 11.7% (inactive) in test [8]. For the same compound, in test [2], the inhibition of aggregation was 16.5% (inactive). The nuclei count in test [2] came out at 95.3%; in test [3] it was 120%. Besides, the fluorescence slope in test [4] was -0.587 (inactive). The NADPH fluorescence slope in test [5] is -6.8e-05 (inactive). In test [6], the slope was 0.00666 (inactive).

As for `CCCCP(=O)(CCCC)c1ccccc1C(=O)O`, the cell count in test [1] was determined as 404. Moreover, the inhibition in test [1] was -2.2% (inactive); in test [3] it was -21.2% (inactive); in test [7], 6.88% (inactive); in test [8], 21.9% (inactive). Also, the inhibition of aggregation in test [2] is 12.2% (inactive). Besides, the nuclei count came out at 81.7% in test [2] and 87.7% in test [3]. The fluorescence slope in test [4] was -0.421 (inactive). Besides, the NADPH fluorescence slope in test [5] is -9.2e-05 (inactive). In addition, the slope in test [6] is 0.00521 (inactive).

On to `Cc1nnc(SCCn2c(Br)nc3c2c(=O)n(C)c(=O)n3C)s1`, for which, in test [1], the cell count was found to be 410. Also, the inhibition in test [1] is 3.8% (inactive); in test [3], -12% (inactive); in test [7], -7.02% (inactive); in test [8], -0.072% (inactive). In test [2], the inhibition of aggregation is 2% (inactive). Also, the nuclei count came to 101% in test [2] and 109% in test [3]. Further, the fluorescence slope in test [4] is -0.374 (inactive). Further, the NADPH fluorescence slope in test [5] is -1.8e-05 (inactive). Besides, the slope in test [6] was 0.00518 (inactive).
